Shown are actives, neighbours in structure and some others; about 3% of the full set was active somewhere.
KCNH2 3.1 inh = inhibitors of human KCNH2 3.1 potassium channel isoform. U2OS KCNH2 3.1, thallium flux FluxOr; hits give low values. activity change, % (tested at about 1.8 µM). 340,000 compounds, 0.95% hits;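 active = maximum activity change below -70%; inconclusive = maximum activity change from -70% to -50%; inactive = maximum activity change above -50%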;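 note: thallium influx rate constant from kinetic fluorescence after stimulation buffer; % is set by controls: 0 for no effect and ±100 for the full control effect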
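Thallium flux via FluxOr fluorescence (Red40 quencher, 45 min loading) in U2OS cells virally expressing the KCNH2 3.1 isoform (1.77 x 10^8 /mL virus, overnight at 37 C). Rate constants from 2-min kinetic reads post-stimulation, normalised to positive and negative controls.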
ALOX12 inh = blocks human arachidonate 12S-lipoxygenase; purified 12hLO, xylenol orange hydroperoxide absorbance; AID 1671190; P18054; 580,000 compounds, 1.1% hits; Potency, µM (top dose mostly 108 µM), for the others: top-dose activity change, negative = inhibition, actives largely listed as inhibitors; active = well fitted inhibition curve with a large enough effect; inconclusive = small, poorly fitted or top-dose-only effect, or another doubt; inactive = no such curve, though single readings can be large or run the other way; note: potency is the fitted concentration of half-maximal effect; % is set by controls: 0 for no effect and ±100 for the full control effect
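Hydroperoxide product was detected by ferrous iron/xylenol orange as the 573 to 405 nm absorbance ratio. Arachidonic acid at 40 uM (final) was turned over for 30 min at room temperature by 150 nM human 12hLO, pH 7.0 Hepes buffer, after 15 min compound preincubation.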
Chronic BCR inh = chronic active BCR signaling inhibition. ABC-DLBCL IkBa-CBG/CBR reporter, luminescence ratio, 4 h. Potency, µM (series often up to 46.1 µM), inactives show at the highest dose activity change, negative = inhibition, most hits filed as inhibitors. 340,000 compounds, 0.05% hits; active = well fitted inhibition curve with a large enough effect in the signal ratio, with a control signal flat, not every such curve was filed as active; inconclusive = small, poorly fitted or top-dose-only effect, or effect the other way, or a change in a side signal; the % refers to the signal ratio;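 note: potency is the fitted concentration of half-maximal effect; plate controls were basal doxycycline-induced cells for no effect and cells given 10 µM MG132 for full effect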
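TMD8 human ABC-DLBCL cells with doxycycline-inducible IκBα–green luciferase fusion and unfused red luciferase, in 0.5% FBS medium; compounds up to 46 uM, 4 h at 37C. Green/red luminescence ratio, filter-overlap corrected, fitted to concentration-response curves.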
ClpP mod = qHTS Assay for Activators of ClpP; Potency, µM (highest dose often 57.5 µM), for inactives: at the highest dose activity change, negative = active; ATP-dependent Clp protease proteolytic subunit (Bacillus subtilis (strain 168)), P80244; purified B. subtilis ClpP, FRET peptide cleavage, 20 min; 340,000 compounds, 1.9% hits; AID 651965, 2013; active = well fitted falling curve with a large enough effect; inconclusive = small, poorly fitted or top-dose-only effect; inactive = no such curve, though single readings can be large or run the other way; note: potency is the fitted concentration of half-maximal effect; the source files actives as falling curves though it sought activators and does not explain the sign; nearly all actives have a fitted effect of over 65% in size
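ClpP 10 microg/mL final, pH 8 Tris/KCl buffer with BSA, glycerol, Tween-20; compound pinned in; FRET-FV substrate; RT 20 min; Ex320/Em430; ΔFRET vs ADEP 5.8 microM, DMSO, no enzyme.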
LDHA inh = LDHA (human) enzyme inhibition. P00338. purified LDHA, NADH/diaphorase-resazurin fluorescence; hits give low values. activity change, % (values are at about 110 or 230 µM). 480,000 compounds, 0.15% hits; in the data active = activity change below about -30%; inconclusive = mostly about -25% to -30%;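 note: plate controls were DMSO wells for no effect and wells without enzyme for full effect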
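Human LDH5 at 2 nM final in Tris HCl pH 7.4 with 0.06 mM NADH and 0.2 mM pyruvate, reacted 5 minutes at room temperature. Remaining NADH coupled via diaphorase/resazurin; resorufin fluorescence read at 0 and 20 minutes, normalized to enzyme-free and DMSO wells.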
hERG WT inh = KCNH2 (human, wildtype) channel inhibition | U2OS, BacMam KCNH2, thallium flux FluxOr; hits give low values | activity change, % at 1.84 µM | 340,000 compounds, 0.37% hits;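 active = maximum activity change below -70%; inconclusive = maximum activity change between -70% and -50%; inactive = maximum activity change above -50%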; note: % is set by controls: 0 for no effect and ±100 for the full control effect
Target sequence (Q12809 whole entry, looked up): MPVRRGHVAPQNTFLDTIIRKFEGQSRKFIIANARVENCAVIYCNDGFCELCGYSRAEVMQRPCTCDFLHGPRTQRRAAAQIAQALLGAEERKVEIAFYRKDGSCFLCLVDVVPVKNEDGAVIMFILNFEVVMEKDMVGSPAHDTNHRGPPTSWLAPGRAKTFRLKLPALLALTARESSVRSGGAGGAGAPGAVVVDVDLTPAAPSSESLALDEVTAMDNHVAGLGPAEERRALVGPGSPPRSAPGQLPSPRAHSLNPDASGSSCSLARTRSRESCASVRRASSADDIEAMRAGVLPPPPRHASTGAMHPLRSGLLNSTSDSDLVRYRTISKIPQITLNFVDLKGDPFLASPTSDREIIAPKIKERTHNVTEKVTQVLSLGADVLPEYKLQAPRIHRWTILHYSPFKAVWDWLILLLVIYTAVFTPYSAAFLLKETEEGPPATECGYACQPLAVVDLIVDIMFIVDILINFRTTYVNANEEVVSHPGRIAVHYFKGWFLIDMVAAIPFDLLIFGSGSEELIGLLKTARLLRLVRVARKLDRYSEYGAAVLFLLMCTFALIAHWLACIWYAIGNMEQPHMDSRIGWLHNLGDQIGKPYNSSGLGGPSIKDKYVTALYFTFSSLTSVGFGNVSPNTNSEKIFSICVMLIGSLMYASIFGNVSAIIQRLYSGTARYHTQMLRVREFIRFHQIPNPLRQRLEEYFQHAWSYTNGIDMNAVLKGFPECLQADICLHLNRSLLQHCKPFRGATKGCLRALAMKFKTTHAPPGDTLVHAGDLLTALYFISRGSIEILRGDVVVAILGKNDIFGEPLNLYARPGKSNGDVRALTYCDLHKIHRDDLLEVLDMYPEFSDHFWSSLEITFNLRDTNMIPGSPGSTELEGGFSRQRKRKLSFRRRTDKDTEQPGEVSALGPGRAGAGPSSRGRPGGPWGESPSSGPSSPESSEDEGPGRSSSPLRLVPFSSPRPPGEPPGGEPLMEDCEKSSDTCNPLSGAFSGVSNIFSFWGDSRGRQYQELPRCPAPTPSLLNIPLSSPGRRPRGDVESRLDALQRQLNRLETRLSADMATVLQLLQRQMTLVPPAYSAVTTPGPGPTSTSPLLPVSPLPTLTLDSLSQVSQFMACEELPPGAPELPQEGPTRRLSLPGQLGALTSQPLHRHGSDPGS
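U2OS cells were transduced with wild-type KCNH2 virus (2.03 x 10^8 / mL) for 4 h at room temperature, then cultured overnight at 37 C. Thallium flux was read with FluxOr dye. Rate constants were normalized to DMSO controls.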
* hit, by the source's call; ? = inconclusive; nt = no result shown; [ ] = another dose, or the depositor's remark.

SMILES	KCNH2 3.1 inh	ALOX12 inh	Chronic BCR inh	ClpP mod	LDHA inh	hERG WT inh
OCCNc1nc(N2CCCCC2)nc2ccccc12	-21.5	?	0.1%	nt	-2.4	-0.1
COC(=O)c1c(NC(=O)COC(=O)[C@@H](NS(=O)(=O)c2ccc(C)cc2)C(C)C)sc2c1CCC2	-6.3	0.2%	?	28.2µM*	-1.7	-16.1
CCCOc1ccc(C[N+](C)(C)C)cc1C[N+](C)(C)C	nt	63.1µM*	nt	nt	-1.0	nt
Cc1cc(OCC(=O)N(Cc2sccc2C)CC2CCCO2)ccc1Cl (stereo not drawn)	nt	?	nt	nt	7.5	nt
Cn1c(C=O)cc2ccccc21	nt	10.7%	nt	nt	-3.9	nt
CC(=O)Oc1ccc(C2OC(=O)c3ccccc3N2C(C)=O)cc1 (stereo not drawn)	-35.8	0.1%	2.7%	25.1µM*	-3.4	-1.4
CCc1nnc(NC(=O)Cc2coc3cc4c(cc23)CCC4)s1	nt	38.9%	nt	nt	0.8	nt
O=C1C=CC(=O)N1c1ccccn1	-12.1	-6.5%	nt	nt	-7.5	-7.5
Cc1cc(NC(=O)CCC(=O)N(c2ccccc2)C(C(=O)NC2CCCC2)c2cccs2)no1 (stereo not drawn)	-185.7*	-11.7%	1.6%	-0.2%	-1.0	4.3
Cc1ccc2nc(-c3sc4nc(C)ccc4c3N)[nH]c2c1	-25.7	35.5µM*	?	-16.6%	-2.8	-20.6
CC1CC(C)CN(c2oc(-c3ccccc3Cl)nc2C#N)C1 (stereo not drawn)	-5.3	8.5%[57.4 µM]	-1.0%	11.2µM*	-11.5	-15.0
CC1(OC(=O)CCc2ccccc2)C(=O)C=C2C=C(c3ccsc3)OC=C2C1=O (stereo not drawn)	nt	nt	6.9%	nt	nt	nt
O=C(CSc1ncccc1-c1nc2ccccc2[nH]1)N1CCCCC1	-1.7	?	?	?	-4.1	1.4
COc1ccc(Cn2c(=S)[nH]c3ccccc32)cc1	-2.3	44.7µM*	-12.5%	-0.4%	-2.1	1.6
O=c1[nH]ncc(N2CCCCCC2)c1Cl	-100.0*	1.2%	4.9%	nt	-6.3	-8.8
COc1ccc(OCCSC2=NCC(C)(C)CN2)cc1	nt	35.5µM*	nt	nt	6.4	nt
Fc1ccccc1-c1ccc(/C=N/Nc2nc3ccccc3[nH]2)o1	?	-22.3%	23.1µM*	-28.8%	-1.3	-15.4
O=C(O)c1ccc(-c2ccc(Cl)cc2)s1	nt	?	nt	nt	-1.4	nt
COc1ccc(CNc2ccnc(-c3cccc(C#N)c3)n2)c(OC)c1	nt	-28.2%	nt	nt	nt	nt
Cc1ccc(-c2nc(SCC(=O)NCC3CCCO3)c(-c3ccc(Cl)cc3)[nH]2)cc1 (stereo not drawn)	0.5	9.5%	2.8%	-20.7%	-1.7	-8.0
Cc1ccc2cc(C(=O)NC3CCS(=O)(=O)C3)[nH]c2c1 (stereo not drawn)	nt	-0.4%	nt	nt	3.5	nt
N#Cc1ccc2c(c1)nc1ccccn12	-12.8	-7.3%	1.8%	nt	-7.8	-10.5
CC(C)C(NC(=O)c1ccccc1)C(=O)OCc1cc([N+](=O)[O-])cc2c1OCOC2 (stereo not drawn)	9.5	-18.4%	4.4%	-1.5%	0.0	3.8
COc1ccccc1N1CSC2=C(C#N)C(c3ccc(SC)cc3)CC(=O)N2C1 (stereo not drawn)	-0.5	11.2µM*	-14.6%	12.9%	-2.9	7.5
S=c1[nH]nc(Cc2cccc3ccccc23)o1	24.7	?	?	28.2µM*	-3.2	2.9
SMILES	KCNH2 3.1 inh	ALOX12 inh	Chronic BCR inh	ClpP mod	LDHA inh	hERG WT inh
CCOc1nc(-c2ccncc2)nc2ccccc12	-5.4	-5.0%	13.6%	-0.2%	-3.9	38.1
CCNc1nc2c(c(=O)n(C)c(=O)n2C)n1Cc1ccc(Cl)cc1	1.4	-17.5%	?	0.4%	1.8	-3.5
COc1cccc(OC)c1C(=O)N1CCN(Cc2ccccc2C(F)(F)F)CC1	-1.6	?	?	31.6µM*	-18.4	-8.8
N#Cc1c(C(F)(F)F)cc(-c2ccc(F)cc2)nc1SCC(=O)O	-0.4	0.3%	-3.7%	nt	-7.6	4.4
COc1ccc(NCc2ccco2)cc1	nt	?	nt	nt	-2.5	nt
CCN(CC(=O)Nc1ccc(OC)cc1)C(=O)CCS(=O)(=O)c1ccc(C)cc1	-12.7	7.9%	-1.1%	0.9%	2.3	-8.4
Cc1nc(C(=O)Nc2cc(Cl)ccc2Cl)nn1-c1cc(OC(C)C)c(Cl)cc1Cl	7.2	-13.0%	-2.6%	-5.5%	2.4	0.4
Cc1cccc2nc(-c3ccccn3)c(Nc3ccc(F)cc3)n12	nt	-10.7%	nt	-2.6%	5.1	nt
CCOC(=O)N/N=C\c1ccc(OC(=O)c2ccco2)cc1	-2.5	-1.2%	?	nt	-9.5	-153.6*
COc1cc2c(cc1OC)-c1cc(Nc3ccc(F)cc3)nc(=O)n1CC2	12.4	-15.1%	?	?	-4.0	9.5
O=Cc1cccn1Cc1ccc(Cl)cc1Cl	?	-0.2%	10.7%	-0.9%	-7.8	0.9
CCOC(=O)NC(=O)/C(C#N)=N\Nc1cccc(Cl)c1	-1.2	0.398µM*	?	nt	-17.0	-17.8
CNC(=S)N/N=C(\C)c1ccc(Cl)s1	-9.1	?	16.4µM*	-5.3%	-12.3	-3.9
Cc1cc(SCC(=O)Nc2ccc(F)c(F)c2)nc2ccccc12	nt	4.0%	nt	nt	7.6	nt
Cc1cccc(C)c1Nc1c(-c2ccccc2F)nc2cccc(C)n12	nt	-10.2%	nt	31.6µM*	0.5	nt
Cc1c(C(=O)OC2CCCCC2)sc2nc[nH]c(=O)c12	7.8	6.4%	?	28.2µM*	-13.9	2.7
CC(C)CNC(=O)COc1ccc2c3c(c(=O)oc2c1)CCC3	4.1	7.3%[57.4 µM]	?	25.1µM*	-11.6	1.8
Brc1c(CSc2nc3ccccc3o2)nc2ccccn12	nt	?	nt	nt	-3.4	nt
Cc1ccc(S(=O)(=O)N2[C@@H](c3ccc(F)cc3)C(C(=O)O)=C[C@H]2CC2CCCC2)cc1	-2.4	?	?	-1.1%	-8.5	-4.8
c1cncc(-c2nc(N3CCCCCC3)c3ccccc3n2)c1	-13.7	-8.6%	-1.3%	0.7%	-0.2	-12.0
Cc1ccc2nc(COc3ccccc3NC(=O)C(C)(C)C)cc(=O)n2c1	nt	-8.6%	nt	25.1µM*	-11.3	nt
CN(C)c1ccc2ncccc2c1	nt	5.01µM*	nt	nt	32.1	nt

Assay outcomes as filed in PubChem.
